Hits are enriched below; roughly 3.6% of the tested compounds scored in any of these assays.
CRFBP-R2 block – blocks CRF-induced signaling of the CRF-BP/CRF-R2 complex. HEK293 CRF-R2/CRF-BP, CRF-induced calcium fluorescence. inhibition, % at 11.8 µM. 350,000 tested, 0.59% active;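 active = inhibition of the ligand-induced calcium signal above about 50% at the single tested concentration, limit read from the data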
NadD block – inhibitors of Staphylococcus aureus NadD | purified NadD enzyme, colorimetric absorbance read-out | inhibition, % at 20 µM | 360,000 tested, 0.78% active; in the data active = inhibition above about 26%
NRP1-CendR mod – alters CendR peptide binding to human NRP-1 | O14786 | FAM-RPARPAR peptide binding to NRP-1, fluorescence polarization | inhibition, % at 25 µM | 360,000 tested, 0.85% active | AID 602438;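 active = inhibition or corrected inhibition above about 18%, plus a signal ratio from 0.5 to 1.5, limit read from the data, passing the limit was not always enough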
Target sequence (O14786 whole entry, looked up): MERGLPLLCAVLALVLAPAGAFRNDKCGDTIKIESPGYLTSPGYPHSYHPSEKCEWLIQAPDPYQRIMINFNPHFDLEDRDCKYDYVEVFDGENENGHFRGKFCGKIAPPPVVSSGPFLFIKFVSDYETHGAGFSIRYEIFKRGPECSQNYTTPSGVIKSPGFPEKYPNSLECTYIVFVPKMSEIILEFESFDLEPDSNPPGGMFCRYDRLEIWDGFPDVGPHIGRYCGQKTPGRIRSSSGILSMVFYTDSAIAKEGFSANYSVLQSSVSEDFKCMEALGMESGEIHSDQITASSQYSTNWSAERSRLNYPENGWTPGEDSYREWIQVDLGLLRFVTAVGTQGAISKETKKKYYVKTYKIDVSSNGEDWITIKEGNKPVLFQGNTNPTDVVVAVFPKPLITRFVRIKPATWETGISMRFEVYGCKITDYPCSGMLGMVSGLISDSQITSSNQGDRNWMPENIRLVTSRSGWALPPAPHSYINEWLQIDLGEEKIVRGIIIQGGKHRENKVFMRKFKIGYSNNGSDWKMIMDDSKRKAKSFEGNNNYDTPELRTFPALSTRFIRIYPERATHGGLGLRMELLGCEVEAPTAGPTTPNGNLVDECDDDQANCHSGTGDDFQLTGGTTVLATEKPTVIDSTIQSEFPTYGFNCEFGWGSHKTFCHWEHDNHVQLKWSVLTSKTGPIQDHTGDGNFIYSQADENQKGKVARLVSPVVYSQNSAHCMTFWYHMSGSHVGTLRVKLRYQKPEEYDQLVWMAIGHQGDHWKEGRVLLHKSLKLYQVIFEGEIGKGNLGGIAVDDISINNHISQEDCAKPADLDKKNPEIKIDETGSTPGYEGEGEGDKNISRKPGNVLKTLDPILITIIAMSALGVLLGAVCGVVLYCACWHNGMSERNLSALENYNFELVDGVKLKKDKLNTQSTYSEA
FAS-TE inh – inhibitors of human fatty acid synthase thioesterase domain; P49327; recombinant FAS-TE, OMFH fluorogenic substrate, fluorescence endpoint; inhibition, % at 15 µM; 360,000 tested, 0.67% active; AID 602261;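 active = compounds whose normalised, plate-corrected inhibition of enzyme fluorescence in the single-dose primary screen is 50% or more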;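 also: 0% = DMSO with enzyme and 100% = substrate without enzyme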
Myeloid diff MLP – myeloid differentiation induction; ER-HoxA9 myeloid progenitors, lysozyme-GFP differentiation, flow cytometry; calls only at 10 µM; 360,000 tested, 1% active; AID 624256;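 active = normalized GFP-positive differentiation at or above the plate's own cutoff, the solvent-only control mean plus 3 SD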;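 also: cells exposed to compound for four days before flow analysis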
NadD conf – confirmation of Staphylococcus aureus NadD inhibitors | shares compounds with NadD block | AID 624309 | purified S. aureus NadD, colorimetric enzyme assay | 2,000 tested, 13% active | inhibition, % at 20 µM; in the data active = inhibition mostly above about 42%, no sharp cut-off; inactive = mostly below about 42%
Active calls of the source: *.

Screening N#C/C(=C\c1ccc(-c2cccc([N+](=O)[O-])c2)o1)C(=O)Nc1nc(-c2cccs2)cs1 returned CRFBP-R2 block 16, NadD block 42*, NRP1-CendR mod -18, FAS-TE inh 16, Myeloid diff MLP inactive and NadD conf -4.
For COc1ccc([C@@H]2CC(=O)[C@@H]3CN(S(=O)(=O)c4ccc(Cl)cc4)[C@H](c4ccc(C)cc4)C[C@@H]3N2S(=O)(=O)c2ccccc2)cc1 the results were NadD block 30*, NRP1-CendR mod -3, FAS-TE inh 26, Myeloid diff MLP inactive and NadD conf 8.
Screening Cc1ccc(C(=O)OCC(=O)N2CCCCCC2)c(O)c1 returned CRFBP-R2 block 0, NadD block 0, NRP1-CendR mod 9, FAS-TE inh -1 and Myeloid diff MLP inactive.
For COC(=O)c1ccc(CSc2nc3c(cnn3-c3ccc(Cl)cc3)c(=O)[nH]2)o1 the results were CRFBP-R2 block -1, NadD block 12, NRP1-CendR mod 7, FAS-TE inh 6 and Myeloid diff MLP inactive.
COC(=O)C1CCN(C2CN(Cc3ccc([N+](=O)[O-])cc3)S(=O)(=O)C2)CC1 (stereo not given) was read as NadD block -5, NRP1-CendR mod 18, FAS-TE inh 15 and Myeloid diff MLP inactive.
CC1(C)Cc2c(sc3c2c(=N)n(Cc2ccco2)c(=O)n3Cc2ccc(Cl)cc2)CO1 was read as CRFBP-R2 block 26, NadD block 32*, NRP1-CendR mod -10, FAS-TE inh 25, Myeloid diff MLP inactive and NadD conf 20.
Screening O=C(CSc1nnc(SCc2ccccc2)s1)N/N=C/C=C/c1ccco1 returned CRFBP-R2 block -26, NadD block 48*, NRP1-CendR mod -54, FAS-TE inh 7, Myeloid diff MLP inactive and NadD conf 43*.
`Cc1nnc(SCCn2c(N3CCC(Cc4ccccc4)CC3)nc3c2c(=O)[nH]c(=O)n3C)s1` gave CRFBP-R2 block -45.
Screening COc1ccc(/C=N/NC(=O)c2nnn(-c3nonc3N)c2-c2cccs2)c(OC)c1 returned CRFBP-R2 block -3, NadD block 10, NRP1-CendR mod -3, FAS-TE inh 0 and Myeloid diff MLP inactive.
`O=C1COc2ccc(C(=O)COC(=O)c3sc4ccccc4c3Cl)cc2N1` gave CRFBP-R2 block 1, NadD block 19, NRP1-CendR mod -10, FAS-TE inh 2 and Myeloid diff MLP inactive.
For Cc1ccc(NC(=O)COC(=O)c2ccc3c(c2)NC(=O)C2CCCN32)cc1 (stereo not given) the results were CRFBP-R2 block -6, NadD block 38*, NRP1-CendR mod -28, FAS-TE inh -3, Myeloid diff MLP inactive and NadD conf 32.
Screening O=C(CCCCn1c(=S)[nH]c2ccsc2c1=O)NCc1ccc2c(c1)OCO2 returned CRFBP-R2 block 17, NadD block 30*, NRP1-CendR mod -26, FAS-TE inh 27, Myeloid diff MLP inactive and NadD conf 35.
Screening O=C(COc1ccc(-c2ccccc2)cc1)N/N=C/c1cc(O)ccc1Br returned CRFBP-R2 block -6, NadD block 31*, NRP1-CendR mod -1, FAS-TE inh 23, Myeloid diff MLP inactive and NadD conf 29.
`Cc1ccc(NC(=O)c2cc3c(s2)CCCC3)cc1S(=O)(=O)Nc1ccccc1Cl` gave CRFBP-R2 block -42, NadD block 30*, NRP1-CendR mod -2, FAS-TE inh 28, Myeloid diff MLP inactive and NadD conf 14.
For Cc1nc2ncccn2c1-c1csc(Nc2ccccc2)n1 the results were CRFBP-R2 block 6, NadD block -2, NRP1-CendR mod -24, FAS-TE inh -8 and Myeloid diff MLP inactive.
`N#CCC(=O)Nc1ccc(C(=O)OC(C(=O)Nc2ccc([N+](=O)[O-])cc2Br)c2ccccc2)cc1` (stereo not given) gave CRFBP-R2 block -5, NadD block 46*, NRP1-CendR mod -13, FAS-TE inh 33, Myeloid diff MLP inactive and NadD conf 39.
`CCOc1ccc(CCN2C(=S)N([C@@H](Cc3ccc(O)cc3)CN3CCC[C@@H]3CN3C(=S)NC[C@@H]3Cc3ccc(O)cc3)C[C@@H]2Cc2ccc(O)cc2)cc1` gave NadD block 36*, NRP1-CendR mod -2, FAS-TE inh -65, Myeloid diff MLP inactive and NadD conf 23.
Screening Cc1ccsc1CNC(=O)C1(C)CCCN1CC(C)C (stereo not given) returned NadD block -2, NRP1-CendR mod -4, FAS-TE inh -2 and Myeloid diff MLP inactive.
`CC(C)NC(=O)C1C(c2ccccc2)=Nc2ccccc2N1C(=O)c1ccc(C(F)(F)F)cc1` (stereo not given) gave NRP1-CendR mod 1 and Myeloid diff MLP inactive.
C[n+]1c(/C=C/c2ccc(O)cc2)ccc2ccccc21 was read as CRFBP-R2 block -8, NadD block 10, NRP1-CendR mod -22, FAS-TE inh -3 and Myeloid diff MLP inactive.
Screening CC1c2cccn2CCN1S(=O)(=O)c1ccccc1 (stereo not given) returned CRFBP-R2 block -3, NadD block -4, NRP1-CendR mod -24, FAS-TE inh -3 and Myeloid diff MLP inactive.
Screening COc1cccc(-c2nc(N3CCN(c4ccccc4)CC3)c3ccccc3n2)c1O returned CRFBP-R2 block 2, NadD block 31*, NRP1-CendR mod 16, FAS-TE inh 20, Myeloid diff MLP inactive and NadD conf 8.
O=C(O)/C=C/c1cn(-c2ccccc2)nc1-c1ccc(-c2ccc([N+](=O)[O-])cc2)o1 was read as CRFBP-R2 block -25, NadD block 49*, NRP1-CendR mod -86, FAS-TE inh 45, Myeloid diff MLP inactive and NadD conf 9.
CCCn1c(CN2CCN(c3cccc(Cl)c3)CC2)nc2c1c(=O)n(C)c(=O)n2C was read as CRFBP-R2 block 6, NadD block 2, NRP1-CendR mod -15, FAS-TE inh 34 and Myeloid diff MLP inactive.
COCCCNc1cc(C)nc2ccccc12 was read as CRFBP-R2 block -1, NadD block 6, NRP1-CendR mod 9, FAS-TE inh -8 and Myeloid diff MLP inactive.
Screening COC(=O)C[C@H]1C[C@H]2c3cc(NC(=O)C4CCOCC4)ccc3O[C@H]2[C@H](CO)O1 returned CRFBP-R2 block -8, NadD block -4, NRP1-CendR mod -1, FAS-TE inh -8 and Myeloid diff MLP inactive.
`COc1ccc(NC(=O)CN2CCC(n3c(C)nc4cc(F)ccc43)CC2)c(OC)c1` gave CRFBP-R2 block -31, NadD block -15, NRP1-CendR mod 1, FAS-TE inh -7 and Myeloid diff MLP inactive.
COc1ccc(CSC(=N)N)cc1[N+](=O)[O-] was read as CRFBP-R2 block -2, NadD block 6, NRP1-CendR mod 1, FAS-TE inh -9 and Myeloid diff MLP inactive.
S=C(NNc1ccnc2cc(Cl)ccc12)Nc1ccc(Cl)cc1Cl was read as CRFBP-R2 block -18, NadD block 30*, NRP1-CendR mod 10, FAS-TE inh 6, Myeloid diff MLP inactive and NadD conf 6.
